In PubChem BioAssay (Tox21) one finds Potency data, which are given here for 40 compounds.

Inconclusive results are not listed. Where a call stands in place of a potency, no number is given. Activity calls are given as the source filed them. Calls follow the shape of the dose curve; as a rule, active = well fitted cell-killing curve with a large enough effect in the repeat runs; inconclusive = weak or mixed curves; inactive = flat fitted curve, though single readings scatter.

A short description of this experiment: qHTS assay to identify small molecule antagonists of the estrogen related receptor (ERR) signaling pathway from Tox21 library - cell viability counter screen (AID 1224834). Also: nearly all actives have a fitted effect of over 30% in size. As to conditions: ERR reporter cells viability, CellTiter-Fluor, 17.5 h; series mostly up to 92.4 µM. From the text:
National Center for Advancing Translational Sciences [NCATS]
NIH Chemical Genomics Center [NCGC]
U.S. Environmental Protection Agency [EPA]
National Institutes of Environmental Health Sciences [NIEHS]
National Toxicology Program [NTP]
U.S. Food and Drug Administration [FDA]
Estrogen related receptors (ERRs), the first orphan nuclear receptors discovered, play an important role in the control of cellular energy metabolism. ERRs are required for high-energy production in response to the environmental challenges. ERR-alpha was also identified as an adverse marker for breast cancer progression; ERR-alpha-positive tumors have a poor prognosis. To screen and to identify environmental compounds that perturb the ERR signaling pathways could provide valuable information for potential therapeutic or preventive measures in the treatment of metabolic disease. To differentiate true ERR antagonists or agonist from cytotoxic substances, the assay is multiplexed with cell viability assay.
Tox21 Assay Protocol Summary:
The ERR cells were dispensed at 2,000 cells/5 ul/well in 1536-well white plates using a Multidrop dispenser. After the assay plates were incubated at a 37 C/5% CO2 incubator for 6 hours, 23 nL of compounds dissolved in DMSO, positive and negative controls or DMSO only was transferred to the assay plate by a pin tool. The plates were incubated at 37 C for 17.5 hours. 1 ul/well of CellTiter-Fluor reagent was added into the assay plates using a Flying Reagent Dispenser. After 30-minute incubation at 37 C/5% CO2, the fluorescence intensity in the plates was measured using a ViewLux plate reader.
Turning to `OCc1cccc(Oc2ccccc2)c1`, the Potency entry is “inactive”.

With `C=CC(C)CCCC(C)(C)O` (stereo not given), the Potency entry is “inactive”. For the compound `CCOC(=O)n1ccn(C)c1=S`, the Potency result is “inactive”. The value for `CSc1ccc(Cl)cc1` was “inactive”; that for `CCO[Si](CCCN)(OCC)OCC` was “inactive”; that for `Cc1ccc2ncccc2c1` was “inactive”. With `O=C1c2ccccc2CCc2ccccc21`, the Potency entry is “inactive”. With `C=CC(=O)OCCC(=O)O` the entry was “inactive”. With `O=C1C(c2[nH]c3ccccc3c2O)=Nc2ccccc21` the entry was “inactive”; with `Cc1ccc([N+](=O)[O-])cc1S(=O)(=O)O`, “inactive”; with `CNC(=S)N(C)C`, “inactive”. With `CCOCCOCCOCCO` the entry was “inactive”; with `CCCCCCCCCCCCCCCCO`, “inactive”; with `OC1C(O)C(O)C(O)C(O)C1O` (stereo not given), “inactive”. For the compound `O=C(O)c1ccccc1C(=O)O`, the Potency result was “inactive”. The value for `CCO[Si](CCC#N)(OCC)OCC` was “inactive”. With `C=CCc1ccc(OC)c(OC)c1` the entry was “inactive”. The value for `N[C@H](Cc1c[nH]c2ccccc12)C(=O)O` was “inactive”. `CC(=O)CC(C)(C)O`: the Potency result is “inactive”. With `CN1C(=O)CC[C@H]1c1cccnc1` the entry was “inactive”; with `Clc1ccccn1`, “inactive”; with `CCCCCC(=O)O`, “inactive”. Regarding `CNC(=O)Oc1ccc2c(c1)[C@]1(C)CCN(C)[C@@H]1N2C`, the Potency entry was “inactive”. For the compound `NCCN1CCNCC1`, the Potency result is “inactive”.

Take `CC(=O)OC1CC(C)OC(C)O1` (stereo not given): the Potency entry is “inactive”. For `Nc1nc(N)nc(-c2ccccc2)n1`, the Potency result is “inactive”. With `CCCCCCCCCCCCCCCC(=O)OC(C)C` the entry was “inactive”. With `O=C1CCCC1` the entry was “inactive”. With `CC(O)CC(C)(C)O` (stereo not given) the entry was “inactive”. Turning to `CC(C)(C)c1cc(Cc2cc(C(C)(C)C)c(O)c(C(C)(C)C)c2)cc(C(C)(C)C)c1O`, the Potency result was “inactive”.

As to `CC1(C)S[C@@H]2[C@H](NC(=O)COc3ccccc3)C(=O)N2[C@H]1C(=O)O`, the Potency entry was “inactive”. The value for `CC(CCl)OP(=O)(OC(C)CCl)OC(C)CCl` (stereo not given) was “inactive”; that for `O=C(O)c1ccc(C(=O)O)c(C(=O)O)c1` was “inactive”. The value for `CN(C)c1ccc(Cc2ccc(N(C)C)cc2)cc1` was “inactive”.

In the case of `O=C(OCC1CCC2OC2C1)C1CCC2OC2C1` (stereo not given), the Potency entry was “inactive”. The value for `CC(C)OP(=O)(CP(=O)(OC(C)C)OC(C)C)OC(C)C` was “inactive”; that for `O=C(O)c1cc2ccccc2cc1O` was “inactive”. With `CC(=O)CCC=C(C)C` the entry was “inactive”; with `CC(C)=CCl`, “inactive”. With `O=[N+]([O-])c1ccc2nc[nH]c2c1` the entry was “inactive”.
